# Caspase-7 inhib: qHTS Assay for Allosteric/Competitive Inhibitors of Caspase-7; P55210; recombinant caspase-7, Ac-DEVD-AFC fluorescence rate; Potency, µM (series often up to 57.5 µM), inactives show at the top dose activity change, negative = inhibition, hits mostly inhibitors; 0.02% of 75,000 active; AID 889, 2007; active = well fitted inhibition curve with a large enough effect in the main read-out, with a control signal flat, not every such curve was filed as active; inconclusive = small, poorly fitted or top-dose-only effect, or a change in a side signal; note: % of control where 0% means no effect
# USP2a inh: qHTS Assay for Inhibitors of Ubiquitin-specific Protease USP2a; Potency, µM (top dose mostly 38.3 µM), inactives show top-dose activity change, negative = inhibition, actives largely listed as inhibitors; Ubiquitin carboxyl-terminal hydrolase 2 (Homo sapiens), O75604; 0.1% of 60,000 active; USP2a enzymatic assay, qHTS inhibition; note: nearly all actives have a fitted effect of over 60% in size
#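 USP2 core (20nM final) preincubated 30 min RT with compound, then Ub-PLA2 20nM and NBD C6-HPC 20uM final added; buffer 20mM Tris-HCl pH 8.0, 2mM CaCl2. Fluorescence Ex 460/Em 535 read at 0 and 2.5 h; normalized to NEM.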
# Caspase-1 inhib: qHTS Assay for Allosteric/Competitive Inhibitors of Caspase-1; P29466; Caspase-1 enzyme, Ac-WEHD-AFC fluorogenic rate; Potency, µM (series often up to 57.5 µM), inactives show at the top dose activity change, negative = inhibition, usual class: inhibitors; 0.03% of 75,000 active; AID 900, 2007;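 note: plate controls were vehicle for no effect and no substrate for full effect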
# * = called active by the depositor; ? = inconclusive; . = no result given; [ ] = dose if it differs, or a comment. Rows were chosen to be rich in hits. Some 0.12% of all compounds tested hit in one or more screens of this group. Unless noted, calls come from the whole dose curve; as a rule, active = well fitted curve in the direction sought with a large enough effect; inconclusive = small, poorly fitted or top-dose-only effect, or another doubt; inactive = no such curve, though single readings can be large; an effect the other way counts as inactive or inconclusive. Potency is the fitted concentration of half-maximal effect.
SMILES,Caspase-7 inhib,USP2a inh,Caspase-1 inhib
C#CCN1C(C)=C(C(=O)OC)[C@@H](c2cccc([N+](=O)[O-])c2)C(C(=O)OCC)=C1C,-2%,-13%,-2%
Nc1ccn([C@@H]2O[C@@H](CO)[C@@H](O)[C@H]2O)c(=O)n1,1%,1%,4%
FC(F)(F)c1ccccc1-c1nc(N2CCOCC2)c2ccccc2n1,-27%,10µM*,-2%
COc1ccc(NC(=O)CN2CCN(c3ccc(Cl)cc3)CC2)c(OC)c1,2%,13µM*,-2%
Cc1c(C)c2c(c(C)c1O)CC[C@@](C)(CCC[C@@H](C)CCC[C@@H](C)CCCC(C)C)O2,0%[25.7 µM],7.9µM*,-8%[25.7 µM]
CN1[C@@H]2CC[C@H]1CC(OC(=O)[C@@H](CO)c1ccccc1)C2 (stereo not given in full),1%[25.7 µM],-2%[17.1 µM],-4%[25.7 µM]
CC(C)C[C@H](NC(=O)[C@@H](O)[C@@H](N)Cc1ccccc1)C(=O)O,2%,-1%,3%
CCCCCCC(=O)N1CCC(c2nc3c(nnn3Cc3ccccc3Cl)c(=O)[nH]2)CC1,13µM*,.,-4%
CCN(CC)CCCC(C)NC(=O)c1ccc(-n2c(=O)c(=O)[nH]c3ccccc32)cc1 (stereo not given),-1%,.,0%
Cc1c(C)c2c(c(C)c1O)CC[C@@](C)(C(=O)O)O2,1%[25.7 µM],-10%[17.1 µM],1%[25.7 µM]
Cc1cccc(NS(=O)(=O)c2cc(C(=O)O)ccc2Cl)c1,-1%,.,-2%
CCCCCCCCCCCC(CC1OC(=O)C1CCCCCC)OC(=O)C(CC(C)C)NC=O (stereo not given),1%,10µM*,1%
COc1cc(/C=C/C(=O)O)ccc1O,-1%,-14%,2%
O=S(=O)(Nc1cccnc1)c1cccc2cccnc12,-2%,.,-1%
CN1CCN(c2ncc3nc(-c4ccc(Cl)cc4)c(=O)n(C4CC4)c3n2)CC1,?,98%,.
Oc1cc(O)c2c(c1)O[C@@H](c1ccc(O)c(O)c1)[C@H](O[C@@]1(c3cc(O)c(O)c(O)c3)Oc3cc(O)cc(O)c3[C@H](O)[C@@H]1O)C2,-17%[11.5 µM],.,-1%[11.5 µM]
COc1ccc(-c2c(O)c3c(OC)c4c(cc3oc2=O)OC(C)(C)C=C4)cc1,0%,10µM*,4%
CNC(=O)[C@@H]1O[C@@H](n2cnc3c(N)ncnc32)[C@@H](O)[C@H]1O,1%,10%,4%
N=C(N)S/C=C\C(=O)O,-3%,.,-6%
O=C(c1ccccc1)[C@H](Nc1ccc2ccccc2c1)c1ccccc1,-1%[11.5 µM],.,1%[11.5 µM]
O=c1ccn([C@@H]2O[C@@H](COP(=O)(O)OP(=O)(O)O)[C@H](O)[C@@H]2O)c(=O)[nH]1,-1%,-1%,-2%
O=C(c1ccc(S(=O)(=O)N2CCC(c3nc4ccccc4s3)CC2)cc1)N1CCOCC1,3%,.,0%
O=C(O)CCN1C(=O)c2ccccc2C1=O,1%,-3%,2%
N#Cc1c(N)nc2c(c1-c1ccco1)CCCCC2,-6%,-10%,-4%
OC[C@@H](O)CNc1ncnc2ccccc12,0%[11.5 µM],.,0%[11.5 µM]
SMILES,Caspase-7 inhib,USP2a inh,Caspase-1 inhib
Cc1cc(O)c(-c2n[nH]c3c2C(c2cccc(O)c2)N(Cc2cccnc2)C3=O)cc1Cl (stereo not given),32µM*,25%,-2%
O=C(COc1ccccc1)N(Cc1ccco1)c1ccc(O)cc1,-1%,2%,0%
FC(F)(F)c1ccccc1-c1nc(N2CCNCC2)c2ccccc2n1,1%,-9%,3%
COc1ccc2c(c1)Cc1sc(NC(=O)c3cccs3)nc1-2,?,34%,32µM*
CN(C)CN1C(=O)S/C(=C2/C(=O)N(CN(C)C)c3ccccc32)C1=O,0%[11.5 µM],.,3%[11.5 µM]
CC(=O)[C@]1(O)CC[C@@H]2[C@H]3C[C@@H](C)C4=CC(=O)CC[C@@]4(C)[C@H]3[C@@H](O)C[C@]21C,-5%[11.5 µM],.,2%[11.5 µM]
Cc1ccc(N2C(=O)[C@@H]3[C@H](C2=O)C2c4ccccc4C=CN2[C@@H]3C(=O)c2ccco2)c(C)c1 (stereo not given in full),?,35%,13µM*
C[C@@H](COc1ccc(/C=C\c2ccccc2)cc1)[N+](C)(C)C,1%,-16%,0%
COc1ccccc1-c1cc(C(=O)N2CCc3ccccc3C2)no1,-4%,.,-3%
c1ccc([C@H](c2cccc3c2ccc2ccccc23)[C@H](c2ccccc2)c2cccc3c2ccc2ccccc23)cc1,-2%[11.5 µM],.,1%[11.5 µM]
O=C(c1ccc(S(=O)(=O)N2CCC(c3nc4ccccc4[nH]3)CC2)cc1)N1CCOCC1,0%,13µM*,2%
CCCCCCCC(=O)O,1%,.,-2%
COCCCN1C(=O)c2[nH]nc(-c3ccccc3O)c2C1c1cccc(Cl)c1 (stereo not given),-2%,36%,-3%
O=C(Oc1cccc2c(O)cccc12)c1ccccc1,-2%,13µM*,-2%
O=c1[nH]ncc2ccccc12,-1%,.,-2%
Nc1cccc2cc(S(=O)(=O)Nc3ccc(C(=O)O)cc3)ccc12,-1%[11.5 µM],.,-2%[11.5 µM]
COc1cc(/C=C/C(=O)/C=C(O)/C=C/c2ccc(O)c(OC)c2)ccc1O,-25%,10µM*,?
Cc1c(Cl)cccc1NC(=O)c1cc(-c2ccc(O)cc2)on1,-4%,.,-4%
COc1ccccc1OC[C@H](O)CN1CCN(CC(=O)Nc2c(C)cccc2C)CC1,2%,4%,-1%
CC(C)(CC(=O)Nc1ccccc1)C(=O)O,1%[11.5 µM],.,4%[11.5 µM]
CCCCCCC/C=C\CCCCCCCCC(=O)O,0%,13µM*,0%
COC(=O)c1ccccc1,2%,.,-2%
O=c1oc2ccccc2n1Cn1c(=O)oc2ccccc21,2%,2%,-1%
C/C1=C2N=C(/C=C3N=C(/C(C)=C4\[N-]C(C)(C5N=C1C(C)(CCC(=O)NCC(C)OP(=O)([O-])O[C@H]1C(O)C(n6cnc7cc(C)c(C)cc76)O[C@@H]1CO)C5CC(N)=O)C(C)(CC(N)=O)C4CCC(N)=O)C(C)(CC(N)=O)C\3CCC(N)=O)C(C)(C)C/2CCC(N)=O.[CH2-]C1OC(n2cnc3c(N)ncnc32)C(O)C1O.[Co] (stereo not given in full),-18%,3.2µM*,?
CC(=O)OCC1OC(c2ccccc2)C(OC(C)=O)C(OC(C)=O)C1OC(C)=O (stereo not given),-1%,4%,-4%
SMILES,Caspase-7 inhib,USP2a inh,Caspase-1 inhib
COc1ccc2cc(C(=O)CCC(=O)O)ccc2c1,3%[11.5 µM],.,-3%[11.5 µM]
O=C(OC1Cc2c(O)cc(O)cc2OC1c1cc(O)c(O)c(O)c1-c1c(C2Oc3cc(O)cc(O)c3CC2O)cc(O)c(O)c1O)c1cc(O)c(O)c(O)c1 (stereo not given),-27%,10µM*,0%
c1ccc2cc(NCNc3ccc4ccccc4c3)ccc2c1,-1%[11.5 µM],.,-2%[11.5 µM]
O=C1c2ccccc2C(=O)c2c1ccc(O)c2O,-26%,25%,-1%
O=C(/C=C\c1ccc(O)c(O)c1)OCCc1ccccc1,2%,-5%,7%
Clc1ccccc1C(Nc1cnccn1)Nc1cnccn1,0%[11.5 µM],.,-1%[11.5 µM]
